# Several values for one entry are separate records, joined by “and”; a condition that tells them apart may be missing. Equal values may be shown once. Activity calls are given as the source filed them. The calls were made as follows: active = hit-call score of the fitted dose curve at least 0.9, where 1 is the maximum; inactive = score below 0.9.
# Assay: BSK_hDFCGF_Proliferation: Cell Proliferation Assessment in the BioMAP Diversity Plus: hDFCGF Assay (AID 2283059);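 also: curves fitted for both rise and fall of signal versus DMSO baseline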
# Conditions: primary human foreskin fibroblasts
# Description: BSK_hDFCGF is a cell-based, multiplexed-readout assay that uses foreskin fibroblast, a human skin primary cell, with measurements taken at 24 hours after chemical dosing in a 96-well plate.BSK_hDFCGF_Proliferation is an assay component measured in the BSK_hDFCGF assay. It measures […] related to cell proliferation using Sulforhodamine staining technology.Data from the assay component BSK_hDFCGF_Proliferation was analyzed into 1 assay endpoint. This assay endpoint, BSK_hDFCGF_Proliferation, was analyzed with bidirectional fitting relative to DMSO as the negative control and baseline of activity. Using a type of viability reporter, measures of total protein for gain or loss-of-signal activity can be used to understand the viability at the cellular-level. Furthermore, this assay endpoint can be referred to as a secondary readout, because this assay has produced multiple assay endpoints where this one serves a viability function. To generalize the intended target to other relatable targets, this assay endpoint is annotated to the cell cycle intended target family, where the subfamily is proliferation.
# The levels of cell surface (or secreted, indicated by the prefix "s") biomarker endpoints were measured by ELISA. Overt cytotoxicity to cells in confluent adherent cultures (all systems other than the BT system) was assessed by measuring total protein levels using sulforhodamine B (SRB) staining in parallel cultures at the time of biomarker measurements, indicated as SRB endpoints. For proliferation assays for adherent cell types, individual cell types are cultured at sub-confluence and relative cell numbers quantified by SRB staining at time points optimized for each system (48 h: 3C and CASM3C systems; 72 h: BT and HDF3CGF systems; 96 h: SAg system). SRB was performed by staining cells with 0.1% SRB after fixation with 10% TCA and reading wells at 560 nm.Viability and proliferation of PBMC (T cells) was quantified by Alamar Blue reduction for the SAg and BT systems. For PBMC viability (referred to as PBMC Cytotoxicity within the assay endpoint names), cells were plated (75,000/well in a 96-well plate) and then chemical samples added for 1 h before addition of activators, SEB and TSST-1 (20 ng/mL final concentration each). Cells were incubated for 90 h. Then, Alamar Blue (20 uL/well) (Invitrogen, Cat DAL1100) was added for 6 h, and the plates were read with a fluorescence microplate reader at 546/580 nm (excitation/emission). For PBMC proliferation, cells were plated and activated as above but incubated for only 16 h prior to addition of Alamar Blue. Plates were read after 6 h.
SMILES,AC50,outcome
CCN(Cc1c(F)cccc1Cl)c1c([N+](=O)[O-])cc(C(F)(F)F)cc1[N+](=O)[O-],4.89 µM (active),–
CCOC(=O)C(C)Oc1ccc(Oc2nc3ccc(Cl)cc3o2)cc1 (stereo not given),13.2 µM (active),–
CC(C)(C)[C@@H](O)[C@@H](Cc1ccc(Cl)cc1)n1cncn1,–,inactive
COC(=O)c1cccc(C)c1S(=O)(=O)NC(=O)Nc1nc(OCC(F)(F)F)nc(N(C)C)n1,–,inactive
O=C(c1ccccc1)C1CCCCC1,–,inactive
CCCCOC(=O)[C@@H](C)Oc1ccc(Oc2ccc(C(F)(F)F)cn2)cc1,–,inactive
COC(=O)CSc1cc(N=c2sc(=O)n3n2CCCC3)c(F)cc1Cl,–,inactive
CCCCCOC(=O)COc1cc(N2C(=O)C3=C(CCCC3)C2=O)c(F)cc1Cl,22.7 µM (active),–
c1ccc2[nH]c(-c3cscn3)nc2c1,–,inactive
O=C(Nc1ccc([N+](=O)[O-])cc1Cl)c1cc(Cl)ccc1O,0.148 µM (active),–
COC(=O)c1ccc(I)cc1S(=O)(=O)NC(=O)Nc1nc(C)nc(OC)n1,–,inactive
N#CSCSc1nc2ccccc2s1,632 nM (active) and 148 nM (active),–
CN(C)C(=O)Nc1ccc(Cl)c(Cl)c1,–,inactive
CCOC(=O)[C@H](C)Oc1ccc(Oc2nc3ccc(Cl)cc3o2)cc1,24.9 µM (active),–
CCN(CC)C(=O)c1cccc(C)c1,–,inactive
CCNc1nc(N)nc(Cl)n1,–,inactive
CCCOC(=O)c1ccc(C(=O)OCCC)nc1,–,inactive
CC(=O)[C@H]1CC[C@H]2[C@@H]3CCC4=CC(=O)CC[C@]4(C)[C@H]3CC[C@]12C,14.7 µM (active),–
COCCO,–,inactive
Cc1nn(C)c(Oc2ccccc2)c1C=NOCc1ccc(C(=O)OC(C)(C)C)cc1,6.94 µM (active),–

SMILES,AC50,outcome
CCCCC(CC)COC(=O)c1ccccc1C(=O)O (stereo not given),–,inactive
O=C(O)C1(C(=O)Nc2ccc(Cl)cc2Cl)CC1,–,inactive
CCOC(=O)c1ccc(O)cc1,–,inactive
CCCCOCCOCCOCc1cc2c(cc1CCC)OCO2,31 µM (active),–
COc1nc(C)nc(NC(=O)NS(=O)(=O)c2ccccc2OCCCl)n1,–,inactive
COC(=O)c1c(Cl)nn(C)c1S(=O)(=O)NC(=O)Nc1nc(OC)cc(OC)n1,–,inactive
CCCCC(CC)CN1C(=O)C2C3C=CC(C3)C2C1=O (stereo not given),29.6 µM (active),–
CCCCCCC(C)OC(=O)COc1nc(F)c(Cl)c(N)c1Cl (stereo not given),6.82 µM (active),–
N[C@@H](Cc1cc(I)c(Oc2ccc(O)c(I)c2)c(I)c1)C(=O)O,8.65 µM (active),–
O=C(c1ccc(O)cc1O)c1ccc(O)cc1O,–,inactive
CCC(O)=C1C(=O)CC(C(=O)O)CC1=O (stereo not given),–,inactive
CCOC(=O)COc1cc(-n2ncc(C(F)(F)F)c(C)c2=O)c(F)cc1Cl,–,inactive
CCC(C)OC(=O)N1CCCCC1CCO (stereo not given),–,inactive
C#C[C@]1(O)CC[C@H]2[C@@H]3CCC4=CC(=O)CC[C@@H]4[C@H]3CC[C@@]21CC,–,inactive
CSC(=O)c1cccc2nnsc12,–,inactive
C=CCOC(Cn1ccnc1)c1ccc(Cl)cc1Cl (stereo not given),–,inactive
S=C([S-])NCCNC(=S)[S-].[Mn+2],8.5 µM (active),–
CC(=O)S[C@@H]1CC2=CC(=O)CC[C@]2(C)[C@H]2CC[C@@]3(C)[C@@H](CC[C@@]34CCC(=O)O4)[C@H]12,20 µM (active),–
CCOC(=O)C(C)Oc1ccc(Oc2cnc3cc(Cl)ccc3n2)cc1 (stereo not given),30.6 µM (active),–
C#CCOC(=O)[C@@H](C)Oc1ccc(Oc2ncc(Cl)cc2F)cc1,14.9 µM (active),–

# — PubChem BioAssay (EPA / NIEHS)
